Measured values taken from PubChem BioAssay (NCATS).
Results filed as inconclusive are left out. The source made the active and inactive calls. Calls follow the shape of the dose curve; as a rule, active = well fitted curve in the direction sought with a large enough effect; inconclusive = small, poorly fitted or top-dose-only effect, or another doubt; inactive = no such curve, though single readings can be large; an effect the other way counts as inactive or inconclusive.

Assays:
[1] = Quantitative High-Throughput drug screen in 47 multiple myeloma cell lines against the NCATS MIPE library collection: AMO1_DSMZ cell viability assay (AID 1918927; also: nearly all actives have a fitted effect of over 30% in size; also: potency is read from the fitted curve at half-maximal effect)
In short: (§1)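 Inhibition of cell viability is measured here. Each line was plated at 500 cells per well, treated with MIPE 4.0 drugs, kept 48 hours at 37C, then assayed for ATP content by CellTiter-Glo luminescence.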

[2] = Quantitative High-Throughput drug screen in 47 multiple myeloma cell lines against the NCATS MIPE library collection: ARP1_JJKsccF8 cell viability assay (AID 1918928; also: nearly all actives have a fitted effect of over 40% in size; also: potency is read from the fitted curve at half-maximal effect)
In short: (§2)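 Each line was plated at 500 cells/well and treated 48 h with library drugs. Viability came from CellTiter-Glo luminescence relative to DMSO and cell-free medium controls.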

[3] = Quantitative High-Throughput drug screen in 47 multiple myeloma cell lines against the NCATS MIPE library collection: ARD_JJKsccE7 cell viability assay (AID 1918929; also: potency is read from the fitted curve at half-maximal effect)
In short: as §1

[4] = Quantitative High-Throughput drug screen in 47 multiple myeloma cell lines against the NCATS MIPE library collection: Karpas620_DSMZ cell viability assay (AID 1918959); also: nearly all actives have a fitted effect of over 30% in size; also: potency is read from the fitted curve at half-maximal effect
In short: (§3)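 Relative luminescence from CellTiter-Glo served as the viability signal, referenced to DMSO-treated (100%) and cell-free medium (0%) controls. Treatment lasted 48 hours at 37C with 500 cells per well.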

[5] = Quantitative High-Throughput drug screen in 47 multiple myeloma cell lines against the NCATS MIPE library collection: KMM1_JCRB cell viability assay (AID 1918960); also: nearly all actives have a fitted effect of over 30% in size; also: potency is read from the fitted curve at half-maximal effect
In short: as §2

[6] = Quantitative High-Throughput drug screen in 47 multiple myeloma cell lines against the NCATS MIPE library collection: KHM11_PLB cell viability assay (AID 1918962); also: nearly all actives have a fitted effect of over 35% in size; also: potency is read from the fitted curve at half-maximal effect
In short: as §3

[7] = Quantitative High-Throughput drug screen in 47 multiple myeloma cell lines against the NCATS MIPE library collection: JIM3_ECACC cell viability assay (AID 1918963; also: nearly all actives have a fitted effect of over 35% in size; also: potency is read from the fitted curve at half-maximal effect)
In short: as §3

[8] = Quantitative High-Throughput drug screen in 47 multiple myeloma cell lines against the NCATS MIPE library collection: INA6_PLB cell viability assay (AID 1918965; also: nearly all actives have a fitted effect of over 55% in size; also: potency is read from the fitted curve at half-maximal effect)
In short: as §3

[9] = Quantitative High-Throughput drug screen in 47 multiple myeloma cell lines against the NCATS MIPE library collection: H1112_PLB cell viability assay (AID 1918967; also: nearly all actives have a fitted effect of over 30% in size; also: potency is read from the fitted curve at half-maximal effect)
In short: as §1

[10] = Quantitative High-Throughput drug screen in 47 multiple myeloma cell lines against the NCATS MIPE library collection: KMS12BM_JCRB cell viability assay (AID 1918971); also: nearly all actives have a fitted effect of over 35% in size; also: potency is read from the fitted curve at half-maximal effect
In short: (§4)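 We plated 500 myeloma cells per well, pinned in MIPE 4.0 compounds, and incubated for 48 hours at 37C. ATP was then quantified with CellTiter-Glo, with DMSO and media-only wells defining 100% and 0%.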

[11] = Quantitative High-Throughput drug screen in 47 multiple myeloma cell lines against the NCATS MIPE library collection: KMS26_JCRB cell viability assay (AID 1918975); also: nearly all actives have a fitted effect of over 45% in size; also: potency is read from the fitted curve at half-maximal effect
In short: as §4

[12] = Quantitative High-Throughput drug screen in 47 multiple myeloma cell lines against the NCATS MIPE library collection: EJM_DSMZ cell viability assay (AID 1918926; also: nearly all actives have a fitted effect of over 30% in size)
In short: as §1

[13] = Quantitative High-Throughput drug screen in 47 multiple myeloma cell lines against the NCATS MIPE library collection: KMS12PE_JCRB cell viability assay (AID 1918972); also: nearly all actives have a fitted effect of over 30% in size; also: potency is read from the fitted curve at half-maximal effect
In short: as §3

[14] = Quantitative High-Throughput drug screen in 47 multiple myeloma cell lines against the NCATS MIPE library collection: KMS21BM_JCRB cell viability assay (AID 1918974); conditions: ATP luminescence, 48 h; viability: at 45.8 µM (top of the series); also: potency is read from the fitted curve at half-maximal effect
In short: as §1

[15] = Quantitative High-Throughput drug screen in 47 multiple myeloma cell lines against the NCATS MIPE library collection: Karpas417_ECACC cell viability assay (AID 1918961); conditions: Karpas417 myeloma viability, CellTiter-Glo ATP luminescence, 48 h; viability (% of DMSO): at 45.8 µM (top of the series); also: potency is read from the fitted curve at half-maximal effect
In short: as §3

[16] = Quantitative High-Throughput drug screen in 47 multiple myeloma cell lines against the NCATS MIPE library collection: JIM1_ECACC cell viability assay (AID 1918964; also: potency is read from the fitted curve at half-maximal effect)
In short: as §1

[17] = Quantitative High-Throughput drug screen in 47 multiple myeloma cell lines against the NCATS MIPE library collection: Karpas25_ECACC cell viability assay (AID 1918968; also: nearly all actives have a fitted effect of over 35% in size; also: potency is read from the fitted curve at half-maximal effect)
In short: as §1

[18] = Quantitative High-Throughput drug screen in 47 multiple myeloma cell lines against the NCATS MIPE library collection: KMS27_JCRB cell viability assay (AID 1918970); also: nearly all actives have a fitted effect of over 30% in size; also: potency is read from the fitted curve at half-maximal effect
In short: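 ATP-based viability (CellTiter-Glo luminescence) is measured in cells treated 48 h with approved and investigational drugs at 37 °C. Controls are DMSO-only wells for full viability and media-only wells for none.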

[19] = Quantitative High-Throughput drug screen in 47 multiple myeloma cell lines against the NCATS MIPE library collection: KMS20_JCRB cell viability assay (AID 1918973); also: nearly all actives have a fitted effect of over 45% in size
In short: as §1

[20] = Quantitative High-Throughput drug screen in 47 multiple myeloma cell lines against the NCATS MIPE library collection: JJN3_DSMZ cell viability assay (AID 1918966; also: potency is read from the fitted curve at half-maximal effect; nearly all actives have a fitted effect of over 50% in size)
In short: as §1

Measured: Potency

CO[C@@]12[C@H](COC(N)=O)C3=C(C(=O)C(C)=C(N)C3=O)N1C[C@@H]1N[C@@H]12
inactive: [1] | [3] | [4] | [5]
active: [2] 26.4 µM | [6] 33.2 µM | [7] 26.4 µM | [8] 20.9 µM | [9] 23.5 µM | [10] 23.5 µM | [11] 23.5 µM

CCN(CC)CC#CCOC(=O)C(O)(c1ccccc1)C1CCCCC1 (centres undefined)
active: [13] 26.4 µM | [14] 4.69 µM
inactive: [12] | [7] | [9] | [10]

O=C(O)c1ccc(-n2nc(-c3ccccc3O)nc2-c2ccccc2O)cc1
active: [1] 29.6 µM | [7] 18.7 µM | [16] 18.7 µM | [8] 18.7 µM | [17] 16.6 µM | [18] 18.7 µM | [14] 20.9 µM
inactive: [15]

CNC1CCCN(c2c(F)cc3c(=O)c(C(=O)O)cn(C4CC4)c3c2OC)C1 (centres undefined)
active: [17] 9.35 µM | [18] 0.0209 µM
inactive: [2] | [3] | [6] | [7] | [16] | [19]

COc1ccc2c(c1)c(CC(=O)OCC(=O)O)c(C)n2C(=O)c1ccc(Cl)cc1
inactive: [1] | [2] | [4] | [5] | [7] | [16] | [8] | [9] | [17] | [10] | [13]

CN(Cc1cc(Br)cc(Br)c1N)C1CCCCC1
inactive: [1] | [2] | [3] | [4] | [7] | [9] | [18] | [13]

Cc1nnc(NS(=O)(=O)c2ccc(N)cc2)s1
active: [1] 1.87 µM | [2] 20.9 µM | [4] 1.66 µM | [5] 1.18 µM | [8] 9.35 µM | [17] 8.33 µM | [18] 1.05 µM | [13] 1.32 µM | [14] 0.418 µM
inactive: [7] | [9]

O=c1cc(O)c(Cl)c[nH]1
active: [1] 2.64 µM | [3] 7.43 µM | [15] 1.18 µM | [16] 6.62 µM | [18] 1.66 µM | [13] 6.62 µM | [14] 0.743 µM
inactive: [2] | [6] | [7] | [9] | [17]

CCn1cc(C(=O)O)c(=O)c2cc(F)c(N3CCNCC3)cc21
active: [2] 8.33 µM
not listed: [10] | [11] | [12] | [13] | [14] | [20]
inactive: all other assays above

CCCCS(=N)(=O)CCC(N)C(=O)O (centres undefined)
inactive: [1] | [2] | [5] | [7] | [9] | [17] | [18] | [13] | [11]

C#CCN[C@@H]1CCc2ccccc21
active: [10] 11.8 µM
not listed: [8] | [12] | [14] | [16] | [17] | [18] | [19] | [20]
inactive: all other assays above

Cc1oc(=O)oc1CN1CCN(c2cc3c(cc2F)c(=O)c(C(=O)O)c2n3C(C)S2)CC1 (centres undefined)
active: [2] 14.8 µM | [20] 14.8 µM | [10] 13.2 µM
not listed: [8] | [11] | [12] | [14] | [15] | [19]
inactive: all other assays above
